From PubChem BioAssay (NCI)
This is part of a sample that, as a whole, favours compounds with a hit. Of some 83,000 tested, about 20% had one in any assay.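 Single-concentration screen, 48 h exposure, 96-well plates. Endpoint: percent growth. Below 10 = active.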 Values without a mark were called inactive. Active and inactive are the calls of the source.

System: CCRF-CEM leukemia
Assay: NCI-60 one-dose screen, 48 h (100 = growth as untreated, 0 = no growth, -100 = all killed)
Conditions: 10 µM unless noted
Protocol: Growth inhibition of the CCRF-CEM human tumor cell line is measured as a screen for anti-cancer activity. Cells are grown in 96 well plates and exposed to the test compound for 48 hours. Compounds are tested at a single concentration, which is 10^-5 M for most compounds. The reported endpoint is percent growth (GI% or GIPRCNT), where numbers from 0 - 100% represent growth inhibition, and numbers from -100% - 0 represent cell death. For example, a value of 40 represents 60% growth inhibition. A value of 0 means no net growth occurred over the course of the experiment. A value of -40 indicates 40% of cells at the beginning of the experiment died by the end of the experiment. A value of -100 means all cells are dead at the end of the experiment.
NCI-60 Human Tumor Cell Lines Screen was performed using the standard one-dose NCI protocol, which is described in more detail at https://dtp.cancer.gov/discovery_development/nci-60/default.htm.
Compounds with GIPRCNT values below 10 were considered active. Activity score was based on GIPRCNT using the following formula: […]
Score is 0 for GIPRCNT values of 100 or above, 50 for GIPRCNT values of 0, and 100 for GIPRCNT values of -100.

| Compound | growth |
| --- | --- |
| Cc1ccc(C(=O)Cc2ccccc2)c(O)c1 | 112% |
| CCN(CC)c1ccc(C(=C2C=CC(=[N+](CC)Cc3cccc(S(=O)(=O)O)c3)C=C2)c2ccc(N(CC)Cc3cccc(S(=O)(=O)O)c3)cc2)cc1 | 12.4% |
| O=C(Nc1ccc2c(c1)C(=O)c1ccccc1-2)c1ccccc1 | 101% |
| O=C1c2cccc(NCCN=Cc3ccccc3O)c2C(=O)c2c(NCCN=Cc3ccccc3O)cccc21 | 3.44% (active) |
| O=C(CNC(=O)c1cccc2ccccc12)Nc1ccccc1Oc1cccc(O)c1 | 15.1% [5 µM] |
| C[N+]1(C)C2CC[C@@H]1CC(OC(=O)C(O)c1ccccc1)C2 (stereo not given in full) | 93.1% |
| CCC(C)C1NC(=O)C(CCNCS(=O)(=O)O)NC(=O)C(NC(=O)C(CCNCS(=O)(=O)O)NC(=O)C(NC(=O)C(CCNCS(=O)(=O)O)NC(=O)CCCCC(C)C)C(C)O)CCNC(=O)C(C(C)O)NC(=O)C(CCNCS(=O)(=O)O)NC(=O)C(CCNCS(=O)(=O)O)NC(=O)C(C(C)CC)NC1=O (stereo not given) | 20.7% |
| CCSc1ncc(Br)c(Sc2nc(N)nc3nc[nH]c23)n1 | 12.5% |
| CCOC(=O)CCN(c1c(Cl)ssc1=O)C(C)C | -34.9% (active) |
| Nc1nc(SCc2cccnc2)c2ncn(C3OC(CO)C(O)C3O)c2n1 (stereo not given) | 115% |
| CCN(CC)CCCCCCCNc1c2ccc(Cl)cc2nc2ccc(OC)cc12 | 0.0912% (active) |
| CC(=O)N1N=C(c2ccc(Nc3ccnc4cc(Cl)ccc34)cc2)CC1c1ccc(Cl)cc1 (stereo not given) | 31% |
| Clc1ccc2[nH]cc(-c3cncn3CCc3ccccc3)c2c1 | 54.1% |
| CNCCCn1c2c(c3ccc(F)cc3c1=O)C(=O)c1cc(OC)cnc1-2 | 1.24% (active) |
| Cc1ccc(C2=NNC(c3sc(Cl)nc3Cl)C2)cc1 (stereo not given) | 18% |
| COc1cc(C2CC(C3C(=O)N(C)C(=O)N(C)C3=O)=NN2c2cc(Cl)cc(Cl)c2)cc(OC)c1OC (stereo not given) | 88.3% |
| COc1ccc2nc(-c3ccc(Cl)cc3)cc(-c3nnc(SCC(=O)Nc4ccc(C(C)=O)cc4)n3-c3ccccc3)c2c1 | 108% |
| COc1ccc(-c2nnc3c4[nH]cnc4ncn23)c(OC)c1 | 12.6% |
| Cc1ccc(/C=C(/C#N)n2nnc3ncccc32)cc1 | 9.57% (active) |
| CC[n+]1c(/C=C/c2ccc(N3CCCC3)cc2)cccc1/C=C/c1ccc(N2CCCC2)cc1 | -7.16% (active) |

| Compound | growth |
| --- | --- |
| Cn1c(=O)c2[nH]c(=S)n(Cc3ccccc3)c2n(C)c1=O | 113% |
| O=c1ccn(C2CC=C(CO)O2)c(=O)[nH]1 (stereo not given) | 90.4% |
| C=C1CCC2C(C)(COC(=O)CC)C(OC(=O)CC)CCC2(C)C1C/C=C1/C(=O)OCC1OC(=O)CC (stereo not given) | -25.5% (active) |
| CCC(=O)Nc1cc2c(cc1Cl)-c1ccccc1C2 | 72.3% |
| COc1cc(NC(C)CCCN)c2nc(C)ccc2c1Oc1ccc(F)cc1 (stereo not given) | 78.2% |
| C/C(=C\CCc1ccoc1)CC/C=C(\C)CCCC1COC(=O)C1 (stereo not given) | 93% |
| CCN(Cc1cccc(S(=O)(=O)[O-])c1)c1ccc(C(=C2C=CC(=[N+](CC)Cc3cccc(S(=O)(=O)O)c3)C=C2)c2ccccc2S(=O)(=O)O)cc1 | 95.3% |
| Cc1cc(C)c2c(N)c3cccc(C)c3nc2n1 | 1.26% (active) |
| O=C(Nc1ccc(Cl)cc1)Nc1nc2ccc(OC(F)(F)F)cc2o1 | 80.1% |
| COc1cccc(/C=N\NC(=O)c2ccncc2)c1O | 11% |
| C[C@]12CC[C@H](O)CC1=CC[C@@H]1[C@@H]2CC[C@]2(C)C(c3cccnc3)=CC[C@@H]12 | 51.3% |
| COC(=O)C1(NC(=O)CNC(=O)OCc2ccccc2)CCCC1 | 101% |
| COc1ccc(C(=O)COc2ccc(/C=C3\Oc4ccc5ccccc5c4C3=O)cc2)cc1 | -21.9% (active) |
| CC(NC(=O)Oc1cccc2ccccc12)c1ccccc1 (stereo not given) | 72% |
| Oc1c(Cl)cc(Cl)c(Cl)c1Cc1c(O)c(Cl)cc(Cl)c1Cl | 5.78% (active) |
| Cc1cc(Cl)ccc1Nc1nc(C(F)(F)F)ccc1C(=O)N/N=C/c1ccc(Cl)cc1 | -18.8% (active) |
| COc1cccc2c1C(=O)c1c(O)c3c(c(O)c1C2=O)C[C@@](O)(C(C)=O)C[C@@H]3O[C@H]1C[C@H](N)[C@H](O)[C@H](C)O1 | -25.1% (active) |
| COc1ccc2c3c(ccc2c1)C(=O)/C(=C\O)CC3 | 72.4% |
| c1ccc2nc(N/N=C3\CCCCC3C3CCCCC3)ccc2c1 (stereo not given) | 7.99% (active) |
| Cc1nn(-c2ccccc2)cc1/C=C1\SC(N2CCCCC2)=NC1=O | 43.6% |
